According to PubChem BioAssay AID434973 (Sanford-Burnham Center for Chemical Genomics, 2010):
The whole screen tested about 330,000 compounds, of which about 4,900 (1.5%) were called active. What follows is part of a selection rich in actives, with near analogues and random picks from the rest. A number with no mark means an inactive call.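 How the source made its calls: active means inhibition above about 50% at the single test dose (limit read from the data); inactive means the rest.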

What follows are compounds tested against Sentrin-specific protease 7 (Homo sapiens) (UniProt Q9BQF6) (assay: SENP7 protease inhibitors, primary screen, biochemical, luminescence, uHTS (AID 434973;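 further: plate controls were DMSO with enzyme for no effect and no enzyme buffer wells for full effect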)). Conditions: recombinant SENP7, Z-RLRGG-aminoluciferin luminescence, 40 min; at 5 µM; stronger effect = higher value.
Compound N/C(=N\OC(=O)/C=C/c1ccccc1)c1ccc(Br)cc1 has an inhibition of 9.06%.
In the case of COc1ccc(CNC(=O)COc2ccccc2C(=O)c2cnn(-c3ccccc3)c2)cc1OC, the inhibition is reported as 60.9% (active).
For Cc1cccc(C(=O)OCC(=O)Nc2ccc(F)cc2)c1, the inhibition was -5.6%.
Work on CC(C)C(=O)Nc1ccc(C(=O)NNC(=O)c2cccs2)cc1 yielded an inhibition of -0.683%.
COc1ccccc1N1CC(O)=C(c2nc3ccccc3s2)C1=N was tested, and the inhibition was -12.5%.
CC(C)C(=O)NCc1cc(-c2ccc(Cl)cc2)no1 was tested, and the inhibition was 5.4%.
COc1cccc(NC(=O)CCNS(=O)(=O)c2ccc3c(c2)oc(=O)n3C)c1 showed an inhibition of 7.4%.
Cc1nc2ccccc2c(=O)n1-c1ccc(NS(=O)(=O)c2ccc(F)cc2F)cc1 was tested, and the inhibition was -0.987%.
With Cc1cc(C)nc(-n2ncc3c2CC(c2ccc(C(C)C)cc2)CC3=O)n1 (stereo not drawn) the inhibition was 9.11%.
With CN1CCN(c2ccc(NC(=O)c3ccc4c(c3)OCCO4)cc2Cl)CC1 the inhibition was -1.01%.
Work on CC(=O)Nc1ccc(S(=O)(=O)NCC2CCC(C(=O)NCCc3ccccc3)CC2)cc1 (stereo not drawn) yielded an inhibition of 2.3%.
With COCCN1CCn2c(nc3cc(NS(C)(=O)=O)ccc32)C1 the inhibition was 3.45%.
For CCN(CC)CCn1c2c(c(SCC(=O)Nc3nc4ccccc4s3)nc1=O)CCCC2, the inhibition was 4.47%.
For CC(C)n1cnc2c(NCc3ccccc3)cc(OCC3CCN(C)CC3)cc21, the inhibition was 52.7% (active).
In the case of CCc1ccc(NC(=O)CN2C(=O)COc3ccc(S(=O)(=O)N4CCCC4)cc32)cc1, the inhibition is reported as 2.36%.
For CC(=O)Oc1ccc2c(c1)C(=O)c1ccccc1C2=O, the inhibition was 12.2%.
In the case of O=c1[nH]c(/C=C/c2cccc(Br)c2)nc2ccccc12, the inhibition is reported as 65.8% (active).
In the case of CCN1CCN(c2nc(Nc3cccc(F)c3)nc(N)c2[N+](=O)[O-])CC1, the inhibition is reported as -8.75%.
Work on Cc1cccc(S(=O)(=O)N2CN(CC3CCCO3)c3nc4ccccc4nc32)c1 (stereo not drawn) yielded an inhibition of -0.481%.
In the case of Cc1nc(Cl)cc(N/N=C/c2ccccc2)n1, the inhibition is reported as 4.74%.
For CCOc1ccc(N/C=C/C(=O)c2ccccc2)cc1, the inhibition was 99.3% (active).
Cc1cc(=O)[nH]c(N/N=C/c2ccc3c(c2)OCCO3)n1 showed an inhibition of 6.15%.
For CC(OC(=O)c1cc2ccccc2[nH]1)C(=O)N(C)c1ccccc1 (stereo not drawn), the inhibition was -10.4%.
Work on O=C(COC(=O)CNS(=O)(=O)c1ccc(F)c(F)c1F)NC1CCCC1 yielded an inhibition of 4.55%.
For O=C(Nc1cccc([N+](=O)[O-])c1)c1ccc2c(c1)OCO2, the inhibition was 66.9% (active).
In the case of COC(=O)c1ccc(NCC(=O)N2CCCCCC2)cc1, the inhibition is reported as -4.94%.
Work on CN(C)C(=O)Cn1c(=O)n(S(=O)(=O)c2ccccc2)c2ccccc21 yielded an inhibition of 2.64%.
Cc1cc(Nc2ccc(Br)cc2)nc2ccccc12 gave an inhibition of 0.988%.
For CC(=O)C1C(c2ccc(Cl)cc2)c2c(n[nH]c2C)CC1(C)O (stereo not drawn), the inhibition was -1.26%.
Work on CCOC(=O)c1cccnc1NC(=O)c1ccncc1 yielded an inhibition of -6.19%.
CSc1ccc(C#N)cc1NC(=O)c1ccc(Cl)cc1 showed an inhibition of 0.394%.
With N/C(=N\OC(=O)c1ccc2c(c1)OCO2)c1ccc(Br)cc1 the inhibition was 71.1% (active).
Compound O=C(CN1CCOCC1)N1CCCc2c1c(=O)oc1ccc(OCc3ccccc3)cc21 has an inhibition of 4.73%.
Compound Cc1ccc(C(=O)NCC(=O)O)s1 has an inhibition of -11.9%.
With O=C(COC(=O)/C=C/c1cccs1)NC1CCCCC1 the inhibition was 6.28%.
In the case of Cn1c(CCc2ccccc2)nnc1SCC(N)=O, the inhibition is reported as 0.317%.
Compound O=C(CCNS(=O)(=O)c1cccs1)N1CCN(c2ccc(F)cc2)CC1 has an inhibition of -1.51%.
Compound COc1ccc(SC[C@H](Cc2ccccc2)N2CCN(CCc3ccccc3)CCC2=O)cc1 has an inhibition of -3.68%.
For O=C(Nc1ccccc1)c1nnsc1S(=O)(=O)c1ccc(Cl)cc1, the inhibition was 7.61%.
COc1cc(SC)ccc1C(=O)Nc1cc(C)ccn1 was tested, and the inhibition was 60.6% (active).
With Brc1ccc2nc(N3CCCC3)sc2c1 the inhibition was 93.4% (active).
For COc1cc(C(=O)N2CCN(C)CC2)cc(OC)c1OC, the inhibition was -4.77%.
CCCCCCSc1ccc(-c2nc3ccc(Cl)cn3c2NCc2ccccc2)cc1 showed an inhibition of -2.53%.
For CC(=NCc1ccco1)c1c(C(F)(F)F)[nH]n(-c2nc3ccccc3s2)c1=O, the inhibition was 98.9% (active).
In the case of O=C(CN1C(=O)CC(c2ccccc2)S(=O)(=O)c2ccccc21)NC1CCCC1 (stereo not drawn), the inhibition is reported as 2.74%.
In the case of COCC(C)n1c(SCC(=O)NC2CCCCC2C)nc2ccccc2c1=O (stereo not drawn), the inhibition is reported as -6.63%.
CC1CCCCC1NC(=O)COC(=O)Cc1ccc(Br)cc1 (stereo not drawn) was tested, and the inhibition was 0.5%.
CC(=O)Nc1ccccc1NC(=O)c1cc(C)cc(C)c1 showed an inhibition of 2.28%.
